# Columns and labels:
# Assay in all cases: PBM binding z-score (relative to random genomic background probes); higher = stronger binding; sequences stand for … in GC…GCGATTGACAGCGTAGAATGAAGG
# [1] = test system: RARb homodimer (NR concentration 270 nM)
# Procedure, shortened: (§1)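 Regression normalization was applied to scanned fluorescence from custom Agilent 4×180K protein-binding microarrays. Before scanning, arrays were incubated 1 h with ligand-free nuclear receptor dimers, and binding was detected with antibodies against each partner (one per run). Binding z-scores use the random background probes as reference.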
# [2] = test system: RARg:RXRa (NR concentration 270 nM, RXRa partner concentration 90 nM)
# Procedure, shortened: as §1
# [3] = test system: RARg homodimer (NR concentration 270 nM)
# Procedure, shortened: as §1
# [4] = test system: RXRa DBDmut IVT, anti-RXR (DBD mutation: RXRa K156A/R161A, NR concentration 90 nM)
# Procedure, shortened: as §1
# [5] = test system: RXRa homodimer (NR concentration 180 nM)
# Procedure, shortened: as §1
# [6] = test system: THRa:RXRa (NR concentration 90 nM, RXRa partner concentration 90 nM)
# Procedure, shortened: as §1
# [7] = test system: THRa homodimer (NR concentration 90 nM)
# Procedure, shortened: as §1
# [8] = test system: VDR homodimer (NR concentration 270 nM)
# Procedure, shortened: as §1
Sequence,PBM binding z-score [1],PBM binding z-score [2],PBM binding z-score [3],PBM binding z-score [4],PBM binding z-score [5],PBM binding z-score [6],PBM binding z-score [7],PBM binding z-score [8]
AGAACGAGGGCAATGAATTGATAGCACGGGTGGC,0.905,1.08,1.27,1.34,0.98,0.765,-0.323,0.621
AGAACGAGGGCAAAGAGTTGATAGCACGGGTGGC,1.12,1.3,1.69,2.57,1.14,0.917,-0.224,3.05
CCTGCCAGGTCAATGGTCAGCTAAAGCAGCTCGC,3.05,3.74,4.06,1.44,2.57,3.19,1.4,0.0635
CCGACTGGGGCATAAGGTTACCTTAAGCCAGCCC,1.66,1.26,0.711,-0.657,0.903,2.3,2.31,-0.441
ATCTCTAGGTAAGAGTCAGTTCAGTGAAGAACGC,0.813,0.338,0.332,0.262,0.0582,0.853,0.649,0.916
TTTAGTTGGTCACGGAGGTCACACACGACGGGTA,4.52,5.05,5.2,0.387,4.87,3.75,3.15,3.7
GGGACGAGGGCAAAGTTGATAGCATCTGTCGACG,1.44,2.17,1.98,2.35,1.9,1.52,0.0608,1.85
AACGAAAGGTCGAGGTGAGTATAGAGAAAGGGAA,2.86,4.68,4.73,0.969,5.03,2.96,0.451,0.21
CCTAGTTGGTCTGGAGGTCACACACCGGATATGA,4.22,4.49,3.84,0.895,4.63,3.67,2.69,2.97
CAAACTAGGTCAAGAGGTCAAAATCCGCTTCCCG,5.66,7.74,7.02,2.42,7.25,4.55,2.33,3.18
CAAACTAGGTCAAAGCTCAAAGTCGAGCCAACCA,2.4,4.14,4.25,1.91,3.7,2.39,0.666,0.583
ACTAGCAGGCCAAGTTTGGGTCAGTCAAACAAAG,1.85,1.65,0.925,-0.416,0.0586,1.62,0.427,-0.265
CCTTATGGGTCAAGGTTATAGCACGGGTGGTACG,2.91,4.01,4.26,0.11,3.78,2.22,0.64,1
TCTCGTAGGACACGAAAGGTCAGAGCTCGACATC,4.53,4.69,5.29,1.16,4.44,3.28,0.778,0.852
TCTAGCAGGCCAGAGGGTCAGTCAAGAGGTACGG,2.16,1.59,1.82,-0.232,1.43,0.734,-0.934,-0.429
GGAACGAGGGCATTCGAGTTTATAGCATGGCGAT,0.829,1.22,1.53,3.83,0.915,3.48,-0.483,4.64
GCTGCTAGGTCAGGTGGGTCAGCTAACGGGTACG,3.64,3.41,4.26,0.0363,2.07,2.57,0.719,0.861
ATCGAAAGGTCGAGGTGAGGATAGAGAAAGGGAA,3.07,4.35,4.28,0.642,4.31,3.87,1.64,0.466
ACAGACAGGTGAGTGAAGGTAACTCATCTGGACG,-0.00809,0.205,0.564,-0.622,0.146,1.57,-0.651,-0.803
CCTGCCAGGTCATGGTCAGCTAATCTACAGTATG,3.28,4.12,4.46,1.81,3.17,3.64,2.48,0.972
GGCACGAGGGCAAAGTTGATAGCATCTGTCGACG,1.26,2.26,1.99,2.39,2.19,1.33,-0.552,1.29
GCTAGCAGGCCATTTGGGTCACTCAGTGACGGGC,1.63,0.822,1.04,0.0208,0.754,1.9,0.383,0.166
GGAACGAGGGCATTCGATTTGATAGCATGGCGAT,0.884,1.28,1.49,3.11,1.01,1.09,-0.234,1.9
CCGACTGGGGAAAGGTTACCATAACGCACAGCCA,1.86,1.66,0.984,-0.493,2.28,1.13,-0.224,-0.242
TCACCAAGGTGAAGGTCGTTGATCCCTCTGTAGA,1.71,1.55,1.08,0.927,2.01,2.27,0.819,0.342
CCTGCTAGGGCATGGTCAGCTAATCTACAGTATG,0.406,0.464,1.07,-0.538,-0.195,-0.371,-0.949,-0.585
ATCTCTAGGTAAAAGTTCACTGAATCCCGAGGAT,3.15,3.04,2.99,0.997,3.02,2.01,0.473,2.79
GCTGCTAGGTCAACCGATGGTCAGCTAAAGCTCG,3.51,5.42,5.15,1.31,3.11,2.71,0.689,-0.333

# — the supplement of paper PMC6555819
